The structures appear in SMILES notation. Records with an inconclusive call do not appear. Where a call stands in place of a potency, no number is given. Calls of active or inactive are those of the source. Calls come from the whole dose curve; as a rule, active = well fitted inhibition curve with a large enough effect; inconclusive = small, poorly fitted or top-dose-only effect; inactive = flat fitted curve, though single readings scatter.
Potency is the fitted concentration of half-maximal effect.

Sequence of Dual specificity protein kinase CLK4 (Homo sapiens) (Q9HAZ1 whole entry, looked up): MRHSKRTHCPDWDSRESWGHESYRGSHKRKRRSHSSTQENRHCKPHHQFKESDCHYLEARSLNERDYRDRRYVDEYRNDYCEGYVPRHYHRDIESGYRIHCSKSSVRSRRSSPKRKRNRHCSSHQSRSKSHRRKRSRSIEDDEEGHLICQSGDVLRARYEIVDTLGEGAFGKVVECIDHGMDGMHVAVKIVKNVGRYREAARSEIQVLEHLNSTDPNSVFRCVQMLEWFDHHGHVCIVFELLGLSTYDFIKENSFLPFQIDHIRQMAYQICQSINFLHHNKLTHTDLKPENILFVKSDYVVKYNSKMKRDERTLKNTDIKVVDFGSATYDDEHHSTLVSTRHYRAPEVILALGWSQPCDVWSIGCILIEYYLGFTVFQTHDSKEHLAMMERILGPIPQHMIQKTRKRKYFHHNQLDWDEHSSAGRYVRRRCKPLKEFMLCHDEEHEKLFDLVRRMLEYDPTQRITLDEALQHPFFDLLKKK

This assay has as its target Dual specificity protein kinase CLK4 (Homo sapiens) (UniProt Q9HAZ1). The assay is described as follows: qHTS Assay for Inhibitors of CDC-like Kinase 4 (ADP-Glo Assay) (AID 1771). Note: nearly all actives have a fitted effect of over 70% in size. As to conditions: recombinant CLK4, ADP-Glo luminescence; series mostly up to 80 µM. The method in brief:
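25 nM Clk4 with 100 uM RS repeat peptide and 1 uM ATP (final) in buffer with 2 mM MgCl2, 0.5 mM EGTA, 2.5 mM DTT, 0.01% Triton X-100; 1 h at room temperature; ADP-Glo luminescence for ADP formed.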
On to `Cc1cccc(CNc2ncncc2-c2ccccc2CN(C)C)c1`, for which the Potency entry was “inactive”.

With `COc1ccc(Oc2ncc3nc(-c4cc(F)cc(F)c4)c(=O)n(C4CC4)c3n2)cc1`, the Potency entry is “inactive”.

For the molecule `O=c1c(-c2ccccc2)nc2cnc(Oc3ccccc3)nc2n1C[C@H]1CCCO1`, the Potency result is “inactive”.

Turning to `COc1ccccc1-c1nccc(N2CCN(C)CC2)n1`, the Potency result is “inactive”.

Consider `Cc1nc2cnc(N3CCN(C)CC3)nc2n(CCc2ccccc2)c1=O`, for which the Potency entry is “inactive”.

On to `COc1cccc(-c2cncnc2NCCN2CCOCC2)c1`, for which the Potency result was “inactive”.

As to `O=c1c(CCc2ccccc2)nc2cnc(Oc3ccccc3)nc2n1C1CC1`, the Potency entry was “inactive”.

For `CCNc1ncc2ncc(=O)n(Cc3ccc(F)cc3)c2n1`, the Potency is 6.31 µM (active).

As to `c1ccc(CNc2nc(-c3cccnc3)nc3ccccc23)cc1`, the Potency was 11.2 µM (active).

With `COc1cccc(Cn2c(=O)cnc3cnc(Nc4cccc(OC)c4)nc32)c1`, the Potency was 2.24 µM (active).

Turning to `COc1cccc(-c2ccc3ncnc(NCc4cnc(C)cn4)c3c2)c1`, the Potency is 2.51 µM (active).

As for `Cn1c(=O)c(-c2ccccc2)nc2cnc(N3CCOCC3)nc21`, the Potency entry was “inactive”.

For `CN1CCN(c2ncc3nc(-c4cn(C)c5ccccc45)c(=O)n(C[C@H]4CCCO4)c3n2)CC1`, the Potency result was “inactive”.

Regarding `COc1cccc(-c2nc(NC3CC3)c3ccccc3n2)c1`, the Potency is 7.08 µM (active).

For `COc1ccc2[nH]cc(CCNc3ncnc4ccc(-c5ccoc5)cc34)c2c1`, the Potency was 0.708 µM (active).

In the case of `O=c1c(-c2cccc(F)c2)nc2cncnc2n1Cc1ccc(F)cc1`, the Potency result is “inactive”.

On to `COc1ccccc1CNc1ncnc2ccc(-c3cccc(NS(C)(=O)=O)c3)cc12`, for which the Potency is 14.1 µM (active).

Consider `COc1ccc(CNc2ncncc2-c2ccccc2OC)c(OC)c1`, for which the Potency entry is “inactive”.

With `COCCn1c(=O)c(-c2cccs2)nc2cnc(Oc3ccccc3)nc21`, the Potency entry is “inactive”.

`CN(C)c1ncnc2ccc(-c3cccc(NS(C)(=O)=O)c3)cc12`: the Potency was 12.6 µM (active).

Turning to `COc1ccc(Oc2ncc3nc(-c4ccc(F)cc4)c(=O)n(C[C@H]4CCCO4)c3n2)cc1`, the Potency result was “inactive”.

With `CN(C)c1ncc2nc(CCc3ccccc3)c(=O)n(CCC#N)c2n1`, the Potency entry is “inactive”.

`CN(C)c1ncc2nc(CCc3ccccc3)c(=O)n(CCc3ccccc3)c2n1`: the Potency entry was “inactive”.

Regarding `COc1ccc(CNc2cc(-c3cccc(NS(C)(=O)=O)c3)ncn2)c(OC)c1`, the Potency entry is “inactive”.

Take `O=c1c(CCc2ccccc2)nc2cnc(Nc3ccccc3)nc2n1C[C@H]1CCCO1`: the Potency result is “inactive”.

`CCNc1ncc2nc(CCc3ccccc3)c(=O)n(Cc3cccc(OC)c3)c2n1`: the Potency entry is “inactive”.

Consider `COCCn1c(=O)c(-c2cc(F)cc(F)c2)nc2cnc(N3CCN(C)CC3)nc21`, for which the Potency entry is “inactive”.

For the molecule `COc1ccccc1CNc1cc(-c2ccccc2CN(C)C)ncn1`, the Potency entry is “inactive”.

`CN(Cc1ccco1)c1nc(-c2ccccc2C(F)(F)F)nc2ccccc12`: the Potency is 28.2 µM (active).

Regarding `O=c1c(CCc2ccccc2)nc2cnc(N3CCOCC3)nc2n1-c1ccccc1`, the Potency result was “inactive”.

As for `O=c1c(CCc2ccccc2)nc2cnc(N3CCNCC3)nc2n1Cc1cccs1`, the Potency entry is “inactive”.

Regarding `N#CCCn1c(=O)c(-c2cccc(C#N)c2)nc2cnc(Oc3cccc(Cl)c3)nc21`, the Potency entry was “inactive”.

Take `Cn1cc(-c2nc3cnc(N4CCNCC4)nc3n(C3CC3)c2=O)c2ccccc21`: the Potency entry is “inactive”.

For `COc1ccccc1-c1ccc2ncnc(N3CCNCC3)c2c1`, the Potency was 14.1 µM (active).

For the molecule `COCCn1c(=O)c(-c2ccccc2)nc2cnc(Oc3cccc(Cl)c3)nc21`, the Potency result was “inactive”.

As for `COc1ccccc1-c1nccc(NCc2cccs2)n1`, the Potency result was “inactive”.

Consider `Clc1ccccc1-c1nc(-n2ccnc2)c2ccccc2n1`, for which the Potency is 2.24 µM (active).

As for `COc1ccc(-n2c(=O)c(CCc3ccccc3)nc3cnc(OC)nc32)cc1`, the Potency result is “inactive”.

As to `COc1ccc(Oc2ncc3nc(-c4cccc(C#N)c4)c(=O)n(Cc4cccc(OC)c4)c3n2)cc1`, the Potency entry is “inactive”.

Take `N#Cc1cccc(-c2nc(NCCN3CCOCC3)c3ccccc3n2)c1`: the Potency was 6.31 µM (active).
